KB-V1 cytotox – kills drug-selected multidrug resistant KB-V1 cells | 3.4% of 400,000 active | AID 1347076 | KB-V1 MDR cells viability, CellTiter-Glo, 72 h | Potency, µM (titrated, usually from 46.1 µM), most hits filed as cytotoxic; also: % is scaled to controls: 0 for no effect and ±100 for the full control effect; nearly all actives have a fitted effect of over 60% in size
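Cytotoxicity toward P-gp-expressing KB-V1 cells was determined as loss of CellTiter-Glo luminescence after 72 h at 37 degrees C. Compounds were tested in quantitative HTS format across a concentration range, with curves fitted to normalized data.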
MCF10A rerep – DNA re-replication induction in MCF 10a cells. Potency, µM (doses to about 46.1 µM), for the others: top-dose activity, positive = re-replication, most hits filed as activators. MCF 10A DNA re-replication, Hoechst nuclear intensity, 48 h. AID 624296. 2.9% of 350,000 active; also: % of control where 0% means no effect; nearly all actives have a fitted effect of over 50% in size
RORgamma inh – blocks mouse ROR gamma transcriptional activity; P51450; Drosophila S2 Gal4-RORgamma UAS-luciferase reporter, 20 h; Potency, µM (series often up to 53.6 µM), for inactives: at the top dose activity change, negative = inhibition, actives largely listed as inhibitors; 5.4% of 310,000 active; AID 2551; also: % is scaled to controls: 0 for no effect and ±100 for the full control effect; nearly all actives have a fitted effect of over 60% in size
Target sequence (P51450 whole entry, looked up, the tested form may be a part): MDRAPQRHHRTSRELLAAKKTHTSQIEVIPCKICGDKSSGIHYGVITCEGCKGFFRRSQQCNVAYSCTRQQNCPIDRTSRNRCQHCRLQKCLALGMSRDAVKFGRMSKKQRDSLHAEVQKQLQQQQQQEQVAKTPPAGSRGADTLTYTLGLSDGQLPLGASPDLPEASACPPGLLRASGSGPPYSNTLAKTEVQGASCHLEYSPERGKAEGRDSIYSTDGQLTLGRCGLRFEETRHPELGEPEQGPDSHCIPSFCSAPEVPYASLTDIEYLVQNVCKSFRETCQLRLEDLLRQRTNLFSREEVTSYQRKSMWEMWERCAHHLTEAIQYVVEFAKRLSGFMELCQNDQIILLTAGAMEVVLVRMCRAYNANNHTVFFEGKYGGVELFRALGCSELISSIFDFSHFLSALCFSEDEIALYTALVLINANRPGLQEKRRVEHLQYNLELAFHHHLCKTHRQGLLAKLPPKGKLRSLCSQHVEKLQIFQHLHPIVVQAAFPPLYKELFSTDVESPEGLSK
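Stably transfected Drosophila Schneider cells are the test system, with ROR gamma fused to Gal4 and luciferase under UAS control; luminescence is read after 20 hr of 700 uM copper sulfate induction at ambient temperature.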
VP16 counter – counter-screen for ROR gamma inhibitors: Gal4-VP16 reporter; Drosophila S2 Gal4-VP16 UAS-luciferase, luminescence, 20 h; Potency, µM (titrated, usually from 53.6 µM), inactives show top-dose activity, negative = inhibition, most hits filed as inhibitors; 3.5% of 310,000 active; AID 2546;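 also: Gal4-VP16 expression switched on by copper sulfate through the metallothionein promoter; % is scaled to controls: 0 for no effect and ±100 for the full control effect; nearly all actives have a fitted effect of over 50% in size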
SW480 rereplic – DNA re-replication induction in SW480 cells; SW480 DNA re-replication, Hoechst DNA content imaging, 48 h; Potency, µM (top dose mostly 46.1 µM), inactives show at the top dose re-replication activation, most hits filed as activators; 1.8% of 340,000 active; AID 624297; also: % of control where 0% means no effect; nearly all actives have a fitted effect of over 55% in size
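Treated cells incubate 48 hr (37 C, 5% CO2), are stained 40 min with Hoechst, and nuclear fluorescence is enumerated; a rise in nuclei with high DNA signal marks re-replication.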
KB-3-1 cytotox – KB-3-1 parental cell cytotoxicity. KB-3-1 viability, CellTiter-Glo ATP luminescence, 72 h. Potency, µM (series often up to 46.1 µM), usual class: cytotoxic. 1.4% of 400,000 active. AID 1347075; also: % is scaled to controls: 0 for no effect and ±100 for the full control effect; nearly all actives have a fitted effect of over 60% in size
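KB-3-1 parental drug-naive adenocarcinoma cells in DMEM/10% FBS, incubated 72 h at 37 C with pin-transferred compounds across a concentration series. Viability by CellTiter-Glo luminescence; concentration-response curves fitted after normalization.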
* marks the source's active call; other numbers are inactive results; i = inactive; ? = inconclusive; · = no result given. A selection: hits, their analogues and other compounds. The true share with any hit is near 10%. Calls follow the shape of the dose curve; as a rule, active = well fitted curve in the direction sought with a large enough effect; inconclusive = small, poorly fitted or top-dose-only effect, or another doubt; inactive = no such curve, though single readings can be large; an effect the other way counts as inactive or inconclusive. Potency is read from the fitted curve at half-maximal effect.

SMILES	KB-V1 cytotox	MCF10A rerep	RORgamma inh	VP16 counter	SW480 rereplic	KB-3-1 cytotox
Cc1ccc(C(=O)Cn2c3c(sc2=N)CCCC3)cc1	·	·	0.794µM*	?	·	·
CCOCCc1nn2c(=O)cc(COC(=O)c3ccccc3NC(=O)CC(C)C)nc2s1	i	·	·	·	·	?
O=C(Cn1nc(-c2ccccc2)c2ccccc2c1=O)Nc1ccc(O)cc1	i	-1.5%	39.0%	-10.0%	2.7%	i
CCN(CCNC(=O)Nc1ccc(Cl)cc1)c1ccccc1	?	18.4µM*	?	-21.9%	?	?
CCOC(=O)C1=C(c2ccccc2)NC(SCC(=O)Nc2cccc(C)c2)=C(C#N)C1c1ccco1 (stereo not given)	14.6µM*	?	15.1%	-0.9%	18.4µM*	i
COc1cccc(C=C2SC(=S)NC2=O)c1	?	16.4µM*	·	·	1.2%	?
O=C(N/N=C/c1ccccc1O)C1CC(=O)N(c2ccc(F)cc2)C1 (stereo not given)	?	1.3%	2.82µM*	6.31µM*	?	?
CC(NC(=O)CN(c1ccc(Cl)cc1Cl)S(=O)(=O)c1ccccc1)c1ccccc1 (stereo not given)	i	·	·	·	·	i
O=S(=O)(CS(=O)(=O)c1ccc(Cl)cc1)c1ccc(Cl)cc1	i	20.6µM*	1.8%	5.5%	-15.2%	i
CSCC[C@H](NC(=O)[C@H](CO)NC(=O)[C@H](Cc1ccc(O)cc1)NC(=O)[C@@H](N)CO)C(=O)N[C@@H](CCC(=O)O)C(=O)N[C@@H](Cc1cnc[nH]1)C(=O)N[C@@H](Cc1ccccc1)C(=O)N[C@@H](CCCNC(=N)N)C(=O)N[C@@H](Cc1c[nH]c2ccccc12)C(=O)NCC(=O)N[C@@H](CCCCN)C(=O)N1CCC[C@H]1C(=O)N[C@H](C(=O)NCC(=O)N[C@@H](CCCCN)C(=O)N[C@@H](CCCCN)C(=O)N[C@@H](CCCNC(=N)N)C(=O)N[C@@H](CCCNC(=N)N)C(=O)N1CCC[C@H]1C(=O)N[C@H](C(=O)N[C@@H](CCCCN)C(=O)N[C@H](C(=O)N[C@@H](Cc1ccc(O)cc1)C(=O)N1CCC[C@H]1C(=O)N[C@@H](CC(N)=O)C(=O)NCC(=O)N[C@@H](C)C(=O)N[C@@H](CCC(=O)O)C(=O)N[C@@H](CC(=O)O)C(=O)N[C@@H](CCC(=O)O)C(=O)N[C@@H](CO)C(=O)N[C@@H](C)C(=O)N[C@@H](CCC(=O)O)C(=O)N[C@@H](C)C(=O)N[C@@H](Cc1ccccc1)C(=O)N1CCC[C@H]1C(=O)N[C@@H](CC(C)C)C(=O)N[C@@H](CCC(=O)O)C(=O)N[C@@H](Cc1ccccc1)C(=O)O)C(C)C)C(C)C)C(C)C	·	·	0.7%	-0.1%	·	·
CSc1oc(-c2cccs2)nc1S(=O)(=O)c1ccccc1	i	-1.4%	-19.4%	-8.7%	-0.4%	i
Cc1ccc2nsnc2c1NC(=O)c1ccc(-c2cc(Cl)ccc2Cl)o1	?	18.3%	?	?	13µM*	?
CCOC(=O)C1=C(O)C(=O)NC(c2ccccc2)=C(OCC)C1	i	-3.2%	1.7%	5.6%	?	?
FC(F)(F)c1cnc(Sc2nc3nccc(-c4ccc(Cl)cc4)n3n2)c(Cl)c1	i	3.26µM*	?	?	16.4µM*	i
CC(=O)Nc1ccc(NC(=O)C(C)OC(=O)c2ccc(S(=O)(=O)N3CCCCCC3)cc2)cc1 (stereo not given)	?	14.6µM*	·	·	?	?
CC#CCC1(C(=O)OC)C(=O)NC[C@H]1c1ccccc1 (stereo not given in full)	·	·	-5.2%	11.2%	·	·
Cc1oc(-c2ccccc2F)nc1CSCC(=O)NC1CCCC1	?	7.9%	-1.6%	-2.8%	2.2%	i
COC(C(=O)C(O)C(C)O)C1Cc2cc3cc(OC4CC(OC5CC(O)C(O)C(C)O5)C(O)C(C)O4)c(C)c(O)c3c(O)c2C(=O)C1OC1CC(OC2CC(OC3CC(O)C(OC)C(C)O3)C(O)C(C)O2)C(O)C(C)O1 (stereo not given)	i	-10.5%	·	·	-9.5%	0.184µM*
O=C(CN(Cc1ccccc1)C1=NCCS1)c1ccccc1	18.4µM*	0.6%	-40.4%	0.2%	1.8%	i
CC(OC(=O)c1cc2sccc2n1C)C(=O)NCC1CCCO1 (stereo not given)	i	6.2%	?	5.8%	-2.1%	i
O=C(/C=C/c1cccnc1)c1ccccc1O	i	21.2%	17.8µM*	?	-8.6%	i
Cc1sc2ncnc(N3CCN(Cc4ccccc4)CC3)c2c1-c1ccccc1	10.3µM*	16.4µM*	-26.2%	0.7%	9.5%	?
COc1cccc(C2=CC(c3ccc(OC)c(OC)c3OC)n3nnnc3N2)c1 (stereo not given)	i	2.1%	-32.3%	?	-3.5%	i
Cc1nc(-c2ccccn2)nc(SCC(=O)c2ccc(F)cc2)c1Cl	i	-8.3%	3.55µM*	?	-4.6%	i
CCc1ccc(Nc2n[n+](-c3ccccc3)c(-c3ccc(N(CC)CC)cc3)s2)cc1	i	?	?	12.6µM*	4.5%	i
CCOC(=O)c1ccc(NC(=S)N2CCN(C)CC2)cc1	i	?	-10.0%	?	1.1%	i
S=c1[nH]nc(C2CCCCC2)n1/N=C/c1ccc(Br)cc1	i	?	1.41µM*	?	-6.3%	i

Bioassay records deposited in PubChem by National Center for Advancing Translational Sciences (NCATS).
